This is part of a sample that, as a whole, favours compounds with a hit. Of some 83,000 tested, about 20% had one in any assay.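 Testing used 96-well plates and a 48-hour single-concentration exposure. Example: -40 means 40% of the starting cells died.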 Activity calls are given as the source filed them. The calls were made as follows: active = growth percent below 10; inactive = the rest.
System: HL-60(TB) leukemia
Assay: NCI-60 one-dose screen, 48 h (100 = growth as untreated, 0 = no growth, -100 = all killed)
Details: 10 µM unless noted

Row | SMILES | growth
1 | CCN(CC)CCCN1C(=O)c2c(c(C)c3c(oc4ccc(O)cc43)c2C)C1=O | -5.12% (active)
2 | NS(=O)(=O)Oc1ccc(NC(=O)C23CC4CC(CC(C4)C2)C3)cc1Cl | 100% (inactive)
3 | CC(C)(O)c1cccc(F)c1 | 70.7% (inactive)
4 | CCOC(=O)c1ccc[nH]1 | 79.7% (inactive)
5 | Cc1cc2cn3c4ccc(O)cc4[nH]c(=O)c3c2cc1C | -51.9% (active)
6 | COc1ccc(-c2cn[nH]c2-c2cc(OC)c(OC)c(OC)c2)cc1 | -21.2% (active)
7 | O=C(N=Nc1c(O)[nH]c2ccccc12)Nc1ccc(F)cc1 | 94.5% (inactive)
8 | CCC1C[N+]2=C(c3cc(OC)c(OC)cc3CC2)c2c1cc1n2CCc2cc(OC)c(OC)cc2-1 (stereo not given) | 8.26% (active)
9 | O=S(=O)(NCCNc1nccc(-c2c(-c3cccc(F)c3)nc3sccn23)n1)c1ccccc1 | 63.1% (inactive)
10 | CCOC(=O)c1ccccc1SC(C[N+](=O)[O-])c1ccccc1 (stereo not given) | 89.7% (inactive)
11 | O=C(Nc1sc2c(c1C(=O)O)CCCC2)c1cccc(C(F)(F)F)c1 | 92.9% (inactive)
12 | NCCCNc1nc2ccccc2c2c(=O)c3cc(C(F)(F)F)ccc3sc12 | -23% (active)
13 | NC(N)=NC(N)=Nc1cc2ccccc2c2ccccc12 | 28.8% (inactive)
14 | COc1ccc2cc(-c3nc4ccccc4s3)c(Cl)nc2c1OC | 91.4% (inactive)
15 | CSC1=Nc2c(c(C)c(-c3ccccc3)n2CCCN2CCCCC2)C2=NC(=O)C[C@H](C)N12 | -33.2% (active)
16 | COc1ccc(-c2csc3c2-n2cccc2C3=O)cc1O | -18.3% (active)
17 | O=C(N/N=C/c1coc2ccccc2c1=O)c1cc2oc(-c3ccccc3)cc2[nH]1 | 99% (inactive)
18 | CCOC(=O)C/C(C)=N\NC(=O)c1ccncc1 | 99.4% (inactive)
19 | COC(=O)c1cc(-c2ccc(Cl)c(Cl)c2)[nH]c(=O)c1C#N | 101% (inactive)
20 | N#Cc1c(N2CCOCC2)nc(=S)[nH]c1-c1ccco1 | 70.7% (inactive)

Row | SMILES | growth
21 | CCCCC(=O)OCC1OC(n2cnc3c(=S)nc[nH]c32)C(OC(=O)CCCC)C1OC(=O)CCCC (stereo not given) | 12.5% (inactive)
22 | C[N+](C)(C/C=C/c1ccccc1)Cc1ccccc1 | 92.6% (inactive)
23 | COc1cc(OCc2cccc(-c3ccccc3)c2C)cc(OC)c1CN1CCCCC1C(=O)NCCOCCOCCN (stereo not given) | -42.4% (active)
24 | O=c1oc2ccccc2cc1-c1csc(N=Nc2c(O)[nH]c3ccc(Cl)cc23)n1 | 105% (inactive)
25 | COc1cc(-c2nc3ccccc3o2)cc(CN2CCCCC2)c1O | 11.9% (inactive)
26 | c1ccc2cc(Cn3c(-c4ccc5ccccc5c4)[n+](Cc4ccc5ccccc5c4)c4ccccc43)ccc2c1 | -45.9% (active)
27 | Cc1cc(C(=O)Nc2cc(Nc3ncccc3-c3ncnc4nc[nH]c34)ccc2F)cc(C(F)(F)F)c1 | 25.1% (inactive)
28 | CN(C)CC(=O)c1ccc2cc(Br)c3ccccc3c2c1 | 53.4% (inactive)
29 | C=CCCCCOc1ccccc1-c1cnc(OCCCCC=C)n1C | 66.5% (inactive)
30 | N#C/C(C(=O)c1ccccc1)=C1/C(=O)Nc2ccccc21 | 106% (inactive)
31 | COc1ccc(-c2nc3c(c(=O)n2C(C)=O)C(c2ccc(Cl)cc2)c2sc4c(Cl)cccc4c2O3)cc1 (stereo not given) | -14% (active)
32 | Nc1cc(F)ccc1[N+](=O)[O-] | 115% (inactive)
33 | CCN(CC)CCOCC[C@H]1CC[C@H]2[C@@H]3[C@H](C)Cc4cc(OS(N)(=O)=O)ccc4[C@H]3CC[C@]12C | -74.9% (active)
34 | C[C@H]1[C@H](C)CC[C@]2(C(=O)O)CC[C@]3(C)C(=CC[C@@H]4[C@@]5(C)C[C@@H](Cc6cn([C@@H]7O[C@H](CO)[C@@H](O)[C@H](O)[C@H]7O)nn6)[C@H](O)C(C)(C)[C@@H]5CC[C@]43C)[C@H]12 | 91% (inactive)
35 | O=C(O)c1cccc(N/C=C/C(=O)c2cc3cc(Br)ccc3oc2=O)c1 | 99.8% (inactive)
36 | COc1cc(CNC(=O)c2ccsc2Nc2ccnc(C(F)(F)F)c2)ccc1O | 102% (inactive)
37 | CCCCCC(C)c1ccc(O)c(C)c1 (stereo not given) | 91.4% (inactive)
38 | C/C(=C\CCc1ccsc1)CC/C=C(\C)CCCN1CCC(CO)CC1 | -49.9% (active)
39 | COc1ccc(-n2c(SCc3cc(OC)c(OC)c(OC)c3)nc3ccc(C)cc3c2=O)cc1 | 31.1% (inactive)
40 | O=C(/C=C(\Nc1ccccc1)c1ccccc1)c1cn(-c2ccc([N+](=O)[O-])cc2)nn1 | 114% (inactive)

Source: PubChem BioAssay (NCI)
